Measurements reported in the supplement of paper PMC9694430.
Structures can show the parent of a compound that is named as a salt.

These molecules were tested on LOC_OS05G28520-cb001 (assay: thermal shift delta Tm vs DMSO control; higher = stronger stabilization (binding)). Settings: 12.5 µM; protein concentration 2 µM.
In short: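 Compounds dissolved in DMSO were added to purified rice kinase domain constructs, which had been expressed in E. coli, for differential scanning fluorimetry. Each well held 19.5 μl of 2 μM kinase in 100 mM potassium phosphate pH 7.5, 150 mM NaCl, 10% glycerol and 5 × SYPRO Orange. Fluorescence was followed from 25°C to 95°C at a rate of 0.05°C/s. Shifts in Boltzmann-fitted melting temperature are triplicate means relative to DMSO-only protein.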

| SMILES | thermal shift delta Tm [°C] |
| --- | --- |
| CCn1c(=O)c(-c2ccc(-c3cncs3)cc2Cl)cc2cnc(Nc3ccc(N4CCN(C)CC4)cc3)nc21 | 0.25 |
| CNC(=O)c1cccc(-c2ccc3c(N4CCOC[C@@H]4C)nc(N4CCOC[C@@H]4C)nc3n2)c1 [Vistusertib (AZD2014)] | -0.26 |
| CC(C)S(=O)(=O)c1ccc2nccc(Nc3ccc4scnc4c3)c2c1 | 0.25 |
| Cn1cc(-c2ccc3ncc(Cc4ccc5ncccc5c4)n3n2)cn1 | 0.45 |
| N#Cc1ccc2ncnc(NCCc3ccccc3)c2c1 [Senexin A] | 0.11 |
| O=C1NC(=O)/C(=C/c2ccc3nccc(-c4ccncc4)c3c2)S1 | 0.11 |
| Cn1cnc2c(F)c(Nc3ccc(Br)cc3F)c(C(=O)NOCCO)cc21 | 0.55 |
| Cc1cc(Nc2ncc(Cl)c(Nc3ccccc3S(=O)(=O)C(C)C)n2)c(OC(C)C)cc1C1CCNCC1 [Ceritinib (LDK378)] | 0.31 |
| Cc1nc2ccc(-n3ncc(C(=O)c4cc5ccccc5[nH]4)c3N)cc2[nH]1 | 0.51 |
| C=C[C@@](C)(/C=C/c1ccc(O)cc1)CCC=C(C)C [Bakuchiol] | 0.19 |
| C=CC(=O)Nc1cccc(Nc2nc(Nc3ccc(N4CCN(C(C)=O)CC4)cc3OC)ncc2C(F)(F)F)c1 [Rociletinib (CO-1686, AVL-301)] | 0.98 |
| CCCS(=O)(=O)Nc1ccc(F)c(C(=O)c2c[nH]c3ncc(-c4ccc(Cl)cc4)cc23)c1F [Vemurafenib (PLX4032, RG7204)] | 1.63 |
| COc1cc(OC)c(C=C2C(=O)Nc3ccccc32)c(OC)c1 | 0.31 |
| CCN(CC)CCCC(C)Nc1nc(C)cc(Nc2ccc3nc(C)cc(N)c3c2)n1 (centres undefined) | 0.14 |
| CN1CC(O)C2=C/C(=N/NC(N)=O)C(=O)C=C21 (centres undefined) [Carbazochrome] | -0.11 |
| Cc1cc(Nc2cc(N3CCN(C)CC3)nc(/C=C/c3ccccc3)n2)n[nH]1 | 7.06 |
| Cc1ccc(NC(=O)Nc2cc(C(F)(F)F)ccc2F)cc1Nc1ccc2c(c1)NC(=O)/C2=C\c1ccc[nH]1 | 0.81 |

| SMILES | thermal shift delta Tm [°C] |
| --- | --- |
| CO[C@H]1C[C@@H]2CC[C@@H](C)[C@@](O)(O2)C(=O)C(=O)N2CCCC[C@H]2C(=O)O[C@H]([C@H](C)C[C@@H]2CC[C@@H](O)[C@H](OC)C2)CC(=O)[C@H](C)/C=C(\C)[C@@H](O)[C@@H](OC)C(=O)[C@H](C)C[C@H](C)/C=C/C=C/C=C/1C [Rapamycin (Sirolimus)] | 0.16 |
| C[S+]([O-])c1ccc(-c2nc(-c3ccc(F)cc3)c(-c3ccncc3)[nH]2)cc1 (centres undefined) | 1.26 |
| CO[C@H]1CC[C@H](N2C(=O)CNc3ncc(-c4ccc(C(C)(C)O)nc4)nc32)CC1 | 0.49 |
| O=C(Nc1ccccc1C(=O)NC1CCCCNC1=O)c1cc2ccccc2s1 (centres undefined) | 0.54 |
| CCN1CCN(Cc2ccc(-c3cc4c(N[C@H](C)c5ccccc5)ncnc4[nH]3)cc2)CC1 | 1 |
| Cc1cnc(NC(=O)Nc2cc(Br)c(C)cc2OC[C@@H]2CNCCO2)cn1 | 0.03 |
| Cc1ccc(NC(=O)c2ccc(CN3CCN(C)CC3)cc2)cc1Nc1nccc(-c2cccnc2)n1 [Imatinib Mesylate (STI571)] | 0.58 |
| NC(=O)c1ccc(N(C(N)=O)c2c(F)cccc2F)nc1-c1ccc(F)cc1F | 0.58 |
| Cc1nc(-c2cn3c(n2)-c2ccc(-c4cnn(C(C)(C)C(N)=O)c4)cc2OCC3)n(C(C)C)n1 [Taselisib (GDC 0032)] | 0.19 |
| COc1cc(N2CCC(N(C)C)CC2)ccc1Nc1ncc(Cl)c(Nc2ccccc2P(C)(C)=O)n1 | 0.2 |
| COc1cc2c(Nc3ccc(NC(=O)c4ccccc4)cc3)ncnc2cc1OCCCN1CCOCC1 | 1.02 |
| CNC(=O)c1cc(Oc2ccc(NC(=O)Nc3cc(C(C)(C)C)nn3-c3ccc4ncccc4c3)c(F)c2)ccn1 [Rebastinib (DCC-2036)] | 0.81 |
| CC(C)(CO)n1cc(C(=O)c2cncc(NC(=O)Cc3ccc(Cl)cn3)c2)c2cnc(N)nc21 | 0.14 |
| CS(=O)(=O)N1CCN(Cc2cc3nc(-c4cccc5[nH]ncc45)nc(N4CCOCC4)c3s2)CC1 [Pictilisib (GDC-0941)] | 0.48 |
| C[C@@H]1COC(Nc2ccc3ncnc(Nc4ccc(OCc5nccs5)c(Cl)c4)c3c2)=N1 [Varlitinib] | 0.54 |
| COc1cc(Nc2ncc(F)c(Nc3ccc4c(n3)NC(=O)C(C)(C)O4)n2)cc(OC)c1OC | 0.56 |
| CC(C)n1nc(-c2ccc3oc(N)nc3c2)c2c(N)ncnc21 | 0.63 |
